± gives the standard deviation of the averaged measurements. The full ranking holds about 25,000 sequences; the median of “ln(normalized median fluorescence intensity)” is about 8.9, and the highest 2% start at about 10. Shown is part of a subset that was picked to be rich in the highest values.
tested on: PfAP2-LT AP2 domain (GST-tagged); test: gcPBM binding intensity (ln(normalized median fluorescence intensity)); higher = stronger DNA binding
How it was run: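 Plasmodium falciparum DNA-binding domains carrying a GST tag were expressed in E. coli and applied for 1 h, at about 25 μg on average, to an Agilent 4 × 180k array. The array held primer-extended double-stranded 36-bp intergenic genomic probes together with negative controls, and binding took place in 1× PBS with 1% milk, 0.2 mg/ml BSA, 0.5% salmon testes DNA and 0.03% Triton X-100. An Alexa488 anti-GST antibody detected bound protein, and the array was scanned at 488 nm. Binding intensity is taken as the highest Masliner-normalised natural-log median intensity across replicate spots of either probe orientation.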

Sequence | gcPBM binding intensity (ln)
ATAAATAAAATATGCACACAAATATAGGAAACAACA [CACACA_site2561] | 9.38 ± 0.38
CATAAAAATATTAATAAACACACAATCAGATATTGA [CACACA_site9032] | 8.87 ± 0.45
TATATATATGGACACACACACATATAAATAAATAAA [CACACA_site4406] | 9.71 ± 0.49
AACCACATACATATAACACACATATACAATATATAT [CACACA_site8607] | 9.29 ± 0.39
GGTCATCATCGGTATTGTACAAAAATGTGAAAATTA [XGTACX_site639] | 8.73 ± 0.48
TAACAAATATTATTTTGTACATAATATATATATATA [XGTACX_site6898] | 8.6 ± 0.32
AAAAAAAAAAAAAAAACACACAAACAAATGAATAAA [CACACA_site5769] | 8.89 ± 0.5
CATATACACGAACACACACACACACGCACAAAAAAA [CACACA_site6376] | 10.1 ± 0.24
TTTTGCAAATATTACTGTACACAATCTCATATAATT [XGTACX_site2584] | 8.81 ± 0.35
AAAAAAAAAAAAAGTACACACATACAGATAAATATA [CACACA_site5067] | 9.16 ± 0.48
TACTTGTTATTAACATGTACAAAAAAAAAAAAAATT [XGTACX_site1338] | 8.46 ± 0.42
AAAAAAAAAAGACACACACACAAATACAAATACATA [CACACA_site6334] | 10 ± 0.28
CAAAAGGATAGGCACACACACACACCGATATATATA [CACACA_site8685] | 10.1 ± 0.21
ATAAAAAGGAGACACACACACACACGCATATTTATA [CACACA_site6551] | 10.3 ± 0.26
TAAGTATAAATATTTACACACATTTGTTTTTTTTTA [CACACA_site7731] | 8.78 ± 0.4
AAAAAAAAAAGAATAGCACACACACCGATATAAATA [CACACA_site8111] | 9.71 ± 0.37
TTAATTAAGAAACACACACACATATATATATATATT [CACACA_site2290] | 9.79 ± 0.12
CATACAGACGAACACACACACATATAAATATAAATA [CACACA_site6443] | 9.7 ± 0.38
TTTATTAATGGACACACACACACACCCAAAATAAAA [CACACA_site4294] | 10 ± 0.13
TTATTTATAATATATACACACTAACATTATTTATCC [CACACA_site4835] | 8.8 ± 0.51
TGCACGCACAGACACACACACAACTAAAAAATAATG [CACACA_site7250] | 9.54 ± 0.49
AAAAAAAAAACACGCGCACACACACCCACCCACCCA [CACACA_site8689] | 10.365 ± 0.0071
ACATAATAAAAAAAACGTACAAATAGGTTTTTCATA [XGTACX_site6645] | 8.85 ± 0.57

Sequence | gcPBM binding intensity (ln)
ATTAAACCGTGGGAGCACACACACACACACACACAT [TGCATGCA_negctrl_site72] | 10.6 ± 0.4
CAAACATATTAATGTACACACACCCACCCACAAACA [CACACA_site2752] | 10.2 ± 0.29
TCATAGTATGGACACACACACACACCCATATATATA [CACACA_site5033] | 10 ± 0.25
TATATATATATATATATATATATATATATATGTTGT [TGCATGCA_negctrl_site24] | 10.24 ± 0.085
GTGTATTTATGTTATACACACAAAAATATTTTGTAT [CACACA_site4305] | 9.01 ± 0.33
AAAATTAACCGTAACACACACACATATATATATATA [CACACA_site3964] | 9.96 ± 0.28
AAAAATAAAAAAATGACACACATATATATATATATA [CACACA_site2307] | 9.85 ± 0.11
AACAAACACAGACACACACACACACTAATATGATTA [CACACA_site8770] | 10.2 ± 0.45
ATAAAATAAAACAACACACACGAATGTATAAATATA [CACACA_site4643] | 9.53 ± 0.36
TAATGAAGATATATAACACACAAAAGTTATAAATAT [CACACA_site6678] | 8.97 ± 0.43
TTATGATCATTTATATGTACACATAATTTTTGTGCT [XGTACX_site5568] | 9.03 ± 0.44
ATATATATATATGTCTGTACATAAAAAATAATAAAT [XGTACX_site3122] | 8.975 ± 0.064
ATGATTTATTATTATACACACAAAAAAAAAAAAGGA [CACACA_site264] | 8.84 ± 0.42
AAAGGATATAGACACACACACACATATATATATATA [CACACA_site2200] | 10.3 ± 0.32
TTATATTATATATATGTGCACATTTTTAAACTTGGA | 8.77 ± 0.47
AATAATATCTGAAAATGTACATTTTATTATAAACAT [XGTACX_site8441] | 8.86 ± 0.45
TTTCTTAAATATATTGAGGAATAAAAAGAAGAAAAG [GTGCAC_negctrl_site281] | 8.33 ± 0.4
TATTTATTAAGACACACACACACACGCACAAAATAA [CACACA_site6254] | 10.3 ± 0.33
ATTATATTAATATATATATATATATATATAATAATA [CACACA_negctrl_site437] | 8.69 ± 0.3
ATTATTTTATATACATGTACATATTATATATAAAAG [XGTACX_site2735] | 8.51 ± 0.42
TTAAACCGTGGGAGCACACACACACCCAGACACATA [CACACA_site4337] | 9.7 ± 0.31
GTTACATACATATACACACACATATATATATATATA [CACACA_site901] | 10.2 ± 0.17
TGAATGTAAGAAAATACACACTAGTATAGTAACACC [CACACA_site5131] | 9.24 ± 0.38

Sequence | gcPBM binding intensity (ln)
AAAAATTATGGACACACACACATATATATATATATT [CACACA_site4717] | 9.8 ± 0.11
AGTAGTCTGGAGAAAAGTACATAGTATCTGGTAACC [XGTACX_site2024] | 8.81 ± 0.58
TTTTTTTTTGAAAAAAGTACTTAATTTTTAAGAAGA [XGTACX_site3591] | 7.83 ± 0.3
AAAAAAAAAAAACACACACACACACTAATACATACA [CACACA_site8135] | 10.1 ± 0.12
AAAAAAAAAAATACTCGTACATAAACCTATACATTT [XGTACX_site6494] | 8.83 ± 0.45
TTTATACATACATTCGTGCACATACGTATAACATAT | 9.07 ± 0.37
TACAATTGTAAAGGCGCACACATATATATATATATA [CACACA_site1392] | 10.3 ± 0.23
GTTCATAAATTAAACACACACACACGGCTGGATACC [CACACA_site7545] | 9.79 ± 0.26
ATAAATAAATACTAGGCACACACACCGATATATATA [CACACA_site8649] | 9.76 ± 0.22
AAAGATAAAAAAAGTACACACACACCGATATATATA [CACACA_site9006] | 10 ± 0.14
TATATAAATATACACCCACACACATATATATATATA [CACACA_site9247] | 9.61 ± 0.28
ATTATTTTTTTTGAAGTGCAATATTATTTTTAATCA | 8.46 ± 0.45
TAAACACCCATACATACACACATACATACACCCATA [CACACA_site5125] | 9.63 ± 0.18
TTTATTTATTAATACACACACACACGCCCACAAAAT [CACACA_site6253] | 9.995 ± 0.05
TAGATACATACACGCACACACATATATAAATAAATA [CACACA_site6157] | 9.68 ± 0.35
AAAAAAAAAAAAAAAACACACATATATGTATATATA [CACACA_site3276] | 8.92 ± 0.35
TAAATAAATAAAAAAACACACATATAAATATAAATA [CACACA_site7815] | 8.9 ± 0.52
CTCCATATGAAACACACACACAAATGAAAAAAATAT [CACACA_site3018] | 9.82 ± 0.4
ATATTATATATGTATAGTACATATTATAAGAAAAAT [XGTACX_site3457] | 8.87 ± 0.65
AACATATACACGAACACACACACATATATATATATA [CACACA_site502] | 10.3 ± 0.26
TTTTTTTAATGATATTGTACATTAATAAAAAATATG [XGTACX_site1719] | 8.12 ± 0.59
AATGGGTAAACATACACACACACATCTATATTTATA [CACACA_site7025] | 9.78 ± 0.4
AACGCACGAGGACACACACACATATTTATATTTATA [CACACA_site6608] | 9.82 ± 0.41

Sequence | gcPBM binding intensity (ln)
AAAAAAAGGTAAAATTGTACATACGCACAAAAATAT [XGTACX_site2887] | 9 ± 0.51
AAAAAAAATATGAAAACACACATATATAAATAAATA [CACACA_site113] | 8.88 ± 0.46
CAAAAAAAATTATACACACACACACCCATATATATA [CACACA_site1044] | 10.04 ± 0.099
AGCACACGCAGACACACACACACACGCACACGCACA [CACACA_site6306] | 10.3 ± 0.23
CAACATATGCATATGTGTACATATTTTATTTTCAAC [XGTACX_site2237] | 8.82 ± 0.42
ATTTTGATGATGTATGCACACATTGAAAATGAGAAA [CACACA_site2916] | 8.97 ± 0.57
AATTAAATTACTTATACACACATAAAATGGGTGTAT [CACACA_site4703] | 8.97 ± 0.37
AACAACTATTAATTTACACACATGTATTTATTTTAC [CACACA_site5683] | 9.3 ± 0.4
AAAAAAATATATAAATGTACATATTGTTTAATTAAT [XGTACX_site3794] | 8.7 ± 0.45
ATAATATATTTATGTTGTACAAGGAAAATTTTGAAA [XGTACX_site3472] | 8.76 ± 0.42
AGCACCCACCAACACACACACACACCCACCCACCCA [CACACA_site8011] | 10.3 ± 0.11
AATGAACTCACGAGCACACACACACCGATATATATA [CACACA_site4710] | 10.1 ± 0.35
AAGAAAATAAAATAAAAAAAAAAATAAAAAAAATAA [TGCATGCA_negctrl_site516] | 8.37 ± 0.74
CACAGATAAATTAACACACACACACCCATATATATA [CACACA_site3960] | 10.05 ± 0.071
CATAAATGTATATAAACATGCAAGGACAGACTTTTA [TGCATGCA_site900] | 8.92 ± 0.37
TTTTTTAAATAATATTGTACAAAAAATGTATAAATA [XGTACX_site3010] | 8.44 ± 0.42
AATAGGATATGGTACATTTTTTGTATACTTTTTGTT [CACACA_negctrl_site1804] | 8.91 ± 0.47
GTTACACCAACAAACACACACACACCGACACCCAAA [CACACA_site5361] | 10.1 ± 0.17
AAAAAAAAAAAAAACACACAAACAAATGAATAAATA [CACACA_site3300] | 8.99 ± 0.54
TATATATAATATTTTTCACACACCATTTCCTTAAAC [CACACA_site1341] | 9.04 ± 0.29
